# Reference: the supplement of paper PMC8728848
# The sample as a whole holds a higher share of the strongest signals than the screen did.
# B1: Epa1-NP-mutant-Y228W (Candida glabrata), Q6VBJ0 (protein)
# chain: MILNPALFLNKCVCIYTTLILLLLTNGGYATSSNDISLASKDPTTFPLGCSPDITTPKKGLSMELYSYDFRKKGSYPCWDAAYLDPNYPRTGYKSHRLLAKVDGVTGNINFYYHATKGCTPQLGHLPASYNYPKPLTMTNFTMLLYGYFRPKVTGFHTFTISADDLLFVNFGAGNAFDCCRRDSSADHFGNYQAYAIWGSKTAKDELTVHLDAGVYYPIRLFYNNREWDGALSFTFKTESNENTVSDFSEYFFSLDDTEEGCPGLISYDSSCASVKTSKIIGIDYHTETPNENLVPITKTIYHLGIPCTGTTTTPLCGSGFYDPLANKCVTINTSSTSSVTKTTSHTTSKEVSFHSSISSQKTLIPKSIPSPYGPIKSQSIPTEMETSSEISSSEYAFSDVISTPSHSPYTKKHSSLNSSSYTSTVIHSLTSYSISQGIFSTSLSEQNITSKSSTDKFSTATSMSNNITQSSIIISQFSTNNENYTTTSMHTSSDKISTETLNNSISTTTSILFSNSSTILKNNTTIISSDKDTHYHPVNPTIVCSTNKTEIICASITQPSISNSNNHWSSSVLKFNSTTVRSTLPSSAGSNETSINVPFSSSTESNTSTSSTSTSNSKMVRSTLPSSAGSNETSISVPFSSSTESNTSTSSTSTSNSKMVRSTLPSSAGSNETSINVPFSSSTESNTSTSSTSTSNSKTVRSTPFSSAGIIMTSLSQRNNKSASSYASSNSKCYNTADSCRKVHSTPSYLLTSSYTSEGVDYDCSLVSTKLKINDTNCVNNKHTTKSCLKTSVTTTIPTLEIKTARKSSSNTIGLHSYPTSSPNKSISSAPIIGYISSFKTIKTASPSYQTSDLTTITTITSLNNPGSTAVENTHESNDKSRKTSSNDISSKHSVIKETKDAVESSNKSHQTNTLKCSSIIIASSSHNSYESLGGTTLTLTLSKVYSPQNNDTLPFLEISEVNPSRTVLPESSKMMQYLTSTEERNKTARNTIATNIVSISTFHFEGEGNAIRMGYTQLLLMLIGIIVMNIGT
# Key:
# Assay in all cases: glycan array binding signal (z-score within array); higher = stronger binding
# Conditions in all cases: glycan notation: IUPAC condensed, linker removed; mutation: Y228W
# [1] = target: Fuc(a1-2)Gal(b1-3)GlcNAc(b1-3)[Neu5Ac(a2-6)Gal(b1-4)GlcNAc(b1-6)]Gal(b1-4)Glc
# In short: (§1)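 Columns mapping to the same glycan were averaged after glycan names were converted to IUPAC-condensed notation. The data come from 3228 arrays in the Consortium for Functional Glycomics database, limited to those with an available protein sequence. Binding is reported as a within-array Z-score averaged across arrays of one protein sequence and across linkers.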
# Fuc(a1-2)Gal(b1-4)Glc = target: Fuc(a1-2)Gal(b1-4)Glc
# In short: as §1
# [2] = target: Fuc(a1-2)Gal(b1-4)GlcNAc(b1-3)Gal(b1-4)GlcNAc(b1-2)Man(a1-3)[Fuc(a1-2)Gal(b1-4)GlcNAc(b1-3)Gal(b1-4)GlcNAc(b1-2)Man(a1-6)]Man(b1-4)GlcNAc(b1-4)GlcNAc
# In short: as §1
# [3] = target: Fuc(a1-2)Gal(b1-4)GlcNAc(b1-3)[Fuc(a1-3)[Gal(b1-4)]GlcNAc(b1-6)]Gal(b1-4)Glc
# In short: as §1
# [4] = target: Fuc(a1-2)Gal(b1-4)GlcNAc(b1-6)GalNAc
# In short: as §1
# [5] = target: Fuc(a1-2)Gal(b1-4)[Fuc(a1-3)]GlcNAc(b1-3)GalNAc
# In short: as §1
# [6] = target: Fuc(a1-2)[Gal(a1-3)]Gal(b1-3)GlcNAc(b1-3)GalNAc
# In short: as §1
# [7] = target: Fuc(a1-2)[Gal(a1-3)]Gal(b1-4)GlcNAc(b1-2)Man
# In short: as §1
# [8] = target: Fuc(a1-2)[Gal(a1-3)]Gal(b1-4)[Fuc(a1-3)]GlcNAc
# In short: as §1
# [9] = target: Fuc(a1-2)[GalNAc(a1-3)]Gal(b1-4)[Fuc(a1-3)]GlcNAc
# In short: as §1
# [10] = target: Fuc(a1-2)[GalNAc(a1-3)]Gal(b1-4)[Fuc(a1-3)]GlcNAc(b1-3)GalNAc
# In short: as §1
# [11] = target: Fuc(a1-3)[Gal(b1-4)]GlcNAc(b1-2)Man(a1-3)[Fuc(a1-3)[Gal(b1-4)]GlcNAc(b1-2)Man(a1-6)]Man(b1-4)GlcNAc(b1-4)[Fuc(a1-6)]GlcNAc
# In short: as §1
# [12] = target: Fuc(a1-3)[Gal(b1-4)]GlcNAc(b1-3)Gal(b1-4)[Fuc(a1-3)]GlcNAc(b1-3)Gal(b1-4)[Fuc(a1-3)]GlcNAc
# In short: as §1
# [13] = target: Fuc(a1-3)[Gal3S(b1-4)]GlcNAc6S
# In short: as §1
# [14] = target: Gal(a1-3)Gal(b1-4)GlcNAc(b1-6)GalNAc
# In short: as §1
# [15] = target: Gal(a1-3)[Gal(a1-4)]Gal(b1-4)GlcNAc
# In short: as §1
# Gal(a1-4)Gal(b1-4)GlcNAc = target: Gal(a1-4)Gal(b1-4)GlcNAc
# In short: as §1
# Gal(b1-3)Gal(b1-4)GlcNAc = target: Gal(b1-3)Gal(b1-4)GlcNAc
# In short: as §1
# Gal(b1-3)GalNAc = target: Gal(b1-3)GalNAc
# In short: as §1
# Gal(b1-3)GalNAc(b1-3)Gal = target: Gal(b1-3)GalNAc(b1-3)Gal
# In short: as §1
# [16] = target: Gal(b1-3)GalNAc(b1-4)Gal(b1-4)Glc
# In short: as §1
# [17] = target: Gal(b1-3)GalNAc(b1-4)[Neu5Ac(a2-3)]Gal(b1-4)Glc
# In short: as §1
# Gal(b1-3)GlcNAc = target: Gal(b1-3)GlcNAc
# In short: as §1
# Gal(b1-3)GlcNAc(b1-2)Man = target: Gal(b1-3)GlcNAc(b1-2)Man
# In short: as §1
# [18] = target: Gal(b1-3)GlcNAc(b1-3)Gal(b1-4)GlcNAc
# In short: as §1
# [19] = target: Gal(b1-3)GlcNAc(b1-3)Gal(b1-4)GlcNAc(b1-2)Man(a1-3)[Gal(b1-3)GlcNAc(b1-3)Gal(b1-4)GlcNAc(b1-2)Man(a1-6)]Man(b1-4)GlcNAc(b1-4)GlcNAc
# In short: as §1
# [20] = target: Gal(b1-4)GlcNAc(a1-6)Gal(b1-4)GlcNAc
# In short: as §1
# [21] = target: Gal(b1-4)GlcNAc(b1-2)Man(a1-3)[Gal(b1-4)GlcNAc(b1-2)Man(a1-6)]Man(b1-4)GlcNAc(b1-4)[Fuc(a1-6)]GlcNAc
# In short: as §1
# [22] = target: Gal(b1-4)GlcNAc(b1-2)[Gal(b1-4)GlcNAc(b1-6)]Man(a1-6)[GlcNAc(b1-4)][Gal(b1-4)GlcNAc(b1-2)Man(a1-3)]Man(b1-4)GlcNAc(b1-4)GlcNAc
# In short: as §1
binder,measurement,setting,value
B1,glycan array binding signal (z-score),[1],-0.437
same,glycan array binding signal (z-score),Fuc(a1-2)Gal(b1-4)Glc,-0.146
same,glycan array binding signal (z-score),[2],0.051
same,glycan array binding signal (z-score),[3],-0.169
same,glycan array binding signal (z-score),[4],0.006
same,glycan array binding signal (z-score),[5],-0.204
same,glycan array binding signal (z-score),[6],-0.019
same,glycan array binding signal (z-score),[7],-0.304
same,glycan array binding signal (z-score),[8],-0.288
same,glycan array binding signal (z-score),[9],-0.138
same,glycan array binding signal (z-score),[10],-0.1
same,glycan array binding signal (z-score),[11],0.029
same,glycan array binding signal (z-score),[12],-0.169
same,glycan array binding signal (z-score),[13],0.109
same,glycan array binding signal (z-score),[14],-0.035
same,glycan array binding signal (z-score),[15],-0.336
same,glycan array binding signal (z-score),Gal(a1-4)Gal(b1-4)GlcNAc,-0.087
same,glycan array binding signal (z-score),Gal(b1-3)Gal(b1-4)GlcNAc,7.29
same,glycan array binding signal (z-score),Gal(b1-3)GalNAc,2.78
same,glycan array binding signal (z-score),Gal(b1-3)GalNAc(b1-3)Gal,2.53
same,glycan array binding signal (z-score),[16],15
same,glycan array binding signal (z-score),[17],4.99
same,glycan array binding signal (z-score),Gal(b1-3)GlcNAc,-0.24
same,glycan array binding signal (z-score),Gal(b1-3)GlcNAc(b1-2)Man,-0.27
same,glycan array binding signal (z-score),[18],-0.333
same,glycan array binding signal (z-score),[19],-0.274
same,glycan array binding signal (z-score),[20],3.19
same,glycan array binding signal (z-score),[21],0.093
same,glycan array binding signal (z-score),[22],-0.205
